Tests used:
Test in all cases: PBM binding z-score (relative to random genomic background probes); higher = stronger binding; sequences stand for … in GC…GCGATTGACAGCGTAGAATGAAGG
[1] = test system: PPARg:RXRa DBDmut IVT, anti-RXR (DBD mutation: RXRa K156A/R161A, NR concentration 270 nM, RXRa partner concentration 90 nM)
Summary of the method: (§1)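 On custom Agilent 4×180K arrays, double-stranded probes with 34-nt variable regions carried direct-repeat seeds, single-nucleotide variants, half-site ablations or random human genomic background. Ligand-free nuclear receptor dimers were applied for 1 h, and binding was read with antibodies against each partner (one per run). Binding z-scores come from regression-normalized fluorescence, with the random background probes as reference.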

[2] = test system: PPARg:RXRa IVT, anti-PPARg (NR concentration 270 nM, RXRa partner concentration 90 nM)
Summary of the method: as §1

[3] = test system: PPARg DBDmut:RXRa IVT, anti-PPARg (DBD mutation: PPARg1 K132A/R137A, NR concentration 270 nM, RXRa partner concentration 90 nM)
Summary of the method: as §1

[4] = test system: PPARg DBDmut IVT, anti-PPARg (DBD mutation: PPARg1 K132A/R137A, NR concentration 270 nM)
Summary of the method: as §1

[5] = test system: PPARg homodimer (NR concentration 180 nM)
Summary of the method: as §1

[6] = test system: PXR:RXRa (NR concentration 270 nM, RXRa partner concentration 90 nM)
Summary of the method: as §1

[7] = test system: PXR homodimer (NR concentration 270 nM)
Summary of the method: as §1

[8] = test system: RARa:RXR (NR concentration 270 nM, RXRa partner concentration 90 nM)
Summary of the method: as §1

[9] = test system: RARa homodimer (NR concentration 270 nM)
Summary of the method: as §1

[10] = test system: RARb:RXRa (NR concentration 270 nM, RXRa partner concentration 90 nM)
Summary of the method: as §1

Row | Sequence | PBM binding z-score [1] | PBM binding z-score [2] | PBM binding z-score [3] | PBM binding z-score [4] | PBM binding z-score [5] | PBM binding z-score [6] | PBM binding z-score [7] | PBM binding z-score [8] | PBM binding z-score [9] | PBM binding z-score [10]
1 | CAAACTAGGGCAAGAGGTCAAAGTCCGCTTCCCG | 6.91 | 7.47 | 1.69 | 0.0985 | 3 | 5.35 | 1.49 | 5.98 | 1.61 | 4.51
2 | CGAACTAGGTAATCCAGGACAGTGAATACATTGA | 5.67 | 4.69 | 0.81 | 0.796 | 0.0161 | -0.34 | -0.311 | -0.156 | 0.04 | 0.0507
3 | CAAACTAGGTCAAGTGGTCAAAGTCCGCTTCCCG | 8.23 | 8.54 | 2.88 | 1.21 | 2.1 | 2.11 | 0.168 | 3 | 0.47 | 4.38
4 | CGGCCTAGGTCAGGGCCAGTATAGGAGGAACGTT | 0.747 | 1.22 | -2.1 | -2.32 | -0.013 | 0.223 | -0.954 | 0.858 | -0.476 | 3.17
5 | ACTTACGGGTCAACGAGATTATAGCACGCGTATA | 3.56 | 4.11 | 1.69 | 2.1 | 2.79 | 3.31 | 0.376 | 4.37 | 1.47 | 4.23
6 | TCATATAGGTAAAGGTGAAAATCGAACGATATGA | 3.76 | 4.08 | 1.54 | 1.02 | 0.818 | 0.873 | 0.241 | 1.5 | 0.976 | 1.73
7 | ACAGACAGGTGAGTGAAGCTAACTCAGCTGGACG | 0.196 | 0.291 | -0.859 | -1.17 | -1.1 | -0.701 | -0.552 | -0.839 | -0.721 | 0.276
8 | CCTTACGGCTCACTGACAGGTTATAGCATTTGGA | 0.701 | -0.612 | 0.0543 | -0.0527 | 0.157 | 0.158 | 0.192 | 0.669 | 0.331 | 0.0996
9 | CAAACTATGTCAAGGTCAAAGTCGGTTTGTGCCA | 5.27 | 4.71 | 0.328 | 0.339 | 2.4 | 5 | 3.33 | 4.46 | 1.69 | 4.25
10 | CGAACTAGGTTATCCAGGACAGTGAATACATTGA | 6.42 | 5.96 | 0.89 | 0.666 | 0.877 | 0.173 | 0.527 | 0.654 | 0.298 | 0.828
11 | CTGCCAAGGTGAACAAGGTCGTTGATTACTATTC | 2.22 | 2.18 | -0.417 | -1 | 0.571 | 2.35 | 1.73 | 1.9 | -0.469 | 2.08
12 | TCTTGTAGATCAGCAGGTTAAGAAAGCTGGCCAA | 1.47 | 0.491 | 0.15 | 0.117 | -0.272 | 0.155 | -0.284 | 0.351 | -0.421 | 0.213
13 | ATCTGTAGGTAAAAGTTCAGTGAATCCCGAGGAT | 1.88 | 3.51 | 0.891 | 0.681 | 1.13 | 2.01 | 1.1 | 2.07 | 1 | 2.38
14 | TGTCCAAGTTCAAAGGTAACGTAAGTATCCACAC | -0.319 | 1.81 | 1.26 | 1.32 | 1.85 | 4.87 | 3.45 | 5.04 | 0.541 | 3.42
15 | CGTCCAAGGTCAGAGAGGTCAGTGAATGCCGAGT | 3.16 | 3.45 | 0.28 | -0.412 | 5.38 | 6.23 | 12.3 | 5.74 | 3.8 | 5.21
16 | ATCTCTAGGTAACCAAGTTGAGTGAATGCCGAAC | 3.51 | 2.64 | 0.787 | 1.26 | 0.031 | -0.00792 | 0.194 | 0.144 | 0.0193 | 0.243
17 | TCGAGTAGGTTACCAATGTGGCATTCAGCTTTCT | 3.64 | 2.82 | -0.0688 | -0.478 | -0.26 | 0.165 | -0.485 | 0.147 | -1.11 | 0.736
18 | ATCTCTAGGTAACTAAGTTCAGTGAATGCCGAAC | 2.67 | 2.89 | 1.24 | 1.19 | 1.29 | 2.49 | 2.44 | 1.25 | 0.922 | 1.37
19 | CCTACTGGCCCAAGGTCATTGATCAGTCAAAGCA | -0.104 | 1.17 | -0.998 | -0.271 | 2.64 | 3.52 | 1.68 | 3.36 | 0.651 | 3.4
20 | ACAGACAGGTGATGAAGGTAACTCCGGCTATCAT | 0.0958 | 0.462 | 0.468 | 0.294 | -0.227 | 0.0944 | -0.1 | 0.357 | 0.0561 | 0.429
21 | CGTCCAATGTCAGCAGGTCAGTGAAAGCGACGTG | 0.4 | 0.811 | -0.067 | -0.189 | 1.33 | 0.416 | -0.258 | 1.17 | 0.0652 | 2.6
22 | CGAACGAGGGCATGATTTGATAGCAAATGCCGAT | 2.59 | 1.81 | -0.0165 | -0.269 | -0.834 | 0.0992 | -0.377 | 0.0639 | -0.507 | 1.78
23 | TCATATATGTAAACAGGTGAAAGTCCGTAAGTTA | 2.85 | 1.7 | 1.25 | 1.22 | 0.985 | 1.08 | 0.358 | 1.24 | 0.262 | 0.572
